Test [1] addresses T1, Inhibitor of nuclear factor kappa-B kinase subunit epsilon (Homo sapiens) (UniProt Q14164).
T1 sequence (whole entry): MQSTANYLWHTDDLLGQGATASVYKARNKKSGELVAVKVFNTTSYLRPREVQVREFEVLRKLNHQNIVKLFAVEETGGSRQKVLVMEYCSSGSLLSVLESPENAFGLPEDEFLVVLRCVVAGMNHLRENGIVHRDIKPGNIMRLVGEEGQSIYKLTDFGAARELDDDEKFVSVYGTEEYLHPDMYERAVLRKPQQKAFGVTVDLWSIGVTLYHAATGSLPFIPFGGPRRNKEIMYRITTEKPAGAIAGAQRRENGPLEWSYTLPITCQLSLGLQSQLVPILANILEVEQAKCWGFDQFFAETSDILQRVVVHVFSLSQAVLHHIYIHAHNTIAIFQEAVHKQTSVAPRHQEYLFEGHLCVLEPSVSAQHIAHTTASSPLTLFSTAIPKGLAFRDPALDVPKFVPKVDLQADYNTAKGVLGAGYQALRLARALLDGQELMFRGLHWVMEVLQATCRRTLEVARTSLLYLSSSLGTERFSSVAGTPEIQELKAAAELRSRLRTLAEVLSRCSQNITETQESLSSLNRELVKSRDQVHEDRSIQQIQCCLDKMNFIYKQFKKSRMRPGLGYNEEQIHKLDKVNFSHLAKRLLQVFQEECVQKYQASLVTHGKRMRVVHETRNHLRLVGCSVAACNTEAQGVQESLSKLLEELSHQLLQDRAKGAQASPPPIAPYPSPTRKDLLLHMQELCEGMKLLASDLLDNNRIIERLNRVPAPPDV
Particulars: at 1 µM.

For test [2], the target named is T2, Serine/threonine-protein kinase Nek1 (Homo sapiens) (UniProt Q96PY6).
T2 sequence (whole entry): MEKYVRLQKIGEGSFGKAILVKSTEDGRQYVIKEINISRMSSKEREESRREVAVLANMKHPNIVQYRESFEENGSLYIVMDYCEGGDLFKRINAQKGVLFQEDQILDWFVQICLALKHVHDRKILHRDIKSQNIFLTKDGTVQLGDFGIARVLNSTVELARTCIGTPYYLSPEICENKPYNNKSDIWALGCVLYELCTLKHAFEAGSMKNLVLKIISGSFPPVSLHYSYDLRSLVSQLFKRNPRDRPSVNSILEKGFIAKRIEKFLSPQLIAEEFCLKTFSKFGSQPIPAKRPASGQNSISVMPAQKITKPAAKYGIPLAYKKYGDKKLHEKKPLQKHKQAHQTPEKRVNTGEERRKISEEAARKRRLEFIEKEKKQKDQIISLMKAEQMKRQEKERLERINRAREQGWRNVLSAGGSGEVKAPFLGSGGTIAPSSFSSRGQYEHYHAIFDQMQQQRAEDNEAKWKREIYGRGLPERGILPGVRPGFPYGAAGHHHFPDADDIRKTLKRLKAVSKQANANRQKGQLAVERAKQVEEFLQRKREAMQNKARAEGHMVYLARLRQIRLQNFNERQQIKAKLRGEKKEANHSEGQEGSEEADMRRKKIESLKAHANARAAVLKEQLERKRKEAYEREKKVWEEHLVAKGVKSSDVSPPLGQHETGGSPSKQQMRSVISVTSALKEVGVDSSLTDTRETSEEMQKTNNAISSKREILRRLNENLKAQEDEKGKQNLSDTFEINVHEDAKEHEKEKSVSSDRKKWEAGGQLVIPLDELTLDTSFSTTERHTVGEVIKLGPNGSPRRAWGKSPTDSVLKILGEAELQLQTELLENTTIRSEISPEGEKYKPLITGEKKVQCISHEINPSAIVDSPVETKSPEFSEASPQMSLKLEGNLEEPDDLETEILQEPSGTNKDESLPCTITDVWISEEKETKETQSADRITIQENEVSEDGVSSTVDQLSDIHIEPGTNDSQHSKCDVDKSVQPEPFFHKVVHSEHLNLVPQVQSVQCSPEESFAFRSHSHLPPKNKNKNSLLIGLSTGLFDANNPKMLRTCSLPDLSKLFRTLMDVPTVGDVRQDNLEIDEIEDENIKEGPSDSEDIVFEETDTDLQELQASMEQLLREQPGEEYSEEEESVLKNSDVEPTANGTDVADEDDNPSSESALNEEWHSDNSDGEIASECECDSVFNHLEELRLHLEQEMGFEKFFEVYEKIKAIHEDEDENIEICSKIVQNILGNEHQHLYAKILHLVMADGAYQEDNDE
To be noted: at 0.1 µM.

For test [3], the target named is T2, Serine/threonine-protein kinase Nek1 (Homo sapiens). Particulars: at 1 µM.
In test [4] the target is T3, Serine/threonine-protein kinase Nek2 (Homo sapiens) (UniProt P51955).
T3 sequence (whole entry): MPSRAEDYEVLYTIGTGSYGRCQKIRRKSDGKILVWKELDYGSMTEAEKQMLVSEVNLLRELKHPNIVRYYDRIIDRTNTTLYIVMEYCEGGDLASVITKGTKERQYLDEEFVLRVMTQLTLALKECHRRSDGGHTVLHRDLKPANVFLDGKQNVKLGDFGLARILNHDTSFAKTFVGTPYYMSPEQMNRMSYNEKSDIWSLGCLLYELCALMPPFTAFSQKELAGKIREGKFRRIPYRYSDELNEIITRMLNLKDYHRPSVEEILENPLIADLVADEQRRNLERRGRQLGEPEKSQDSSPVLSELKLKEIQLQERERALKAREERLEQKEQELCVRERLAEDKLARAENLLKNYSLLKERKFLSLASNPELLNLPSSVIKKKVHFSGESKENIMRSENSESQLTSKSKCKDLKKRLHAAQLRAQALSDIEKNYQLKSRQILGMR
To be noted: at 0.1 µM.

Test [5] concerns the target T3, Serine/threonine-protein kinase Nek2 (Homo sapiens). To be noted: at 1 µM.
For test [6], the target named is Serine/threonine-protein kinase Nek6 (Homo sapiens) (UniProt Q9HC98). To be noted: at 0.1 µM.
Test [7] shares this target. To be noted: at 1 µM.
Test [8] concerns the target Serine/threonine-protein kinase Nek7 (Homo sapiens) (UniProt Q8TDX7). Particulars: at 0.1 µM.
Test [9] shares this target. Particulars: at 1 µM.
In test [10] the target is T4, Serine/threonine-protein kinase Nek9 (Homo sapiens) (UniProt Q8TD19).
T4 sequence (whole entry): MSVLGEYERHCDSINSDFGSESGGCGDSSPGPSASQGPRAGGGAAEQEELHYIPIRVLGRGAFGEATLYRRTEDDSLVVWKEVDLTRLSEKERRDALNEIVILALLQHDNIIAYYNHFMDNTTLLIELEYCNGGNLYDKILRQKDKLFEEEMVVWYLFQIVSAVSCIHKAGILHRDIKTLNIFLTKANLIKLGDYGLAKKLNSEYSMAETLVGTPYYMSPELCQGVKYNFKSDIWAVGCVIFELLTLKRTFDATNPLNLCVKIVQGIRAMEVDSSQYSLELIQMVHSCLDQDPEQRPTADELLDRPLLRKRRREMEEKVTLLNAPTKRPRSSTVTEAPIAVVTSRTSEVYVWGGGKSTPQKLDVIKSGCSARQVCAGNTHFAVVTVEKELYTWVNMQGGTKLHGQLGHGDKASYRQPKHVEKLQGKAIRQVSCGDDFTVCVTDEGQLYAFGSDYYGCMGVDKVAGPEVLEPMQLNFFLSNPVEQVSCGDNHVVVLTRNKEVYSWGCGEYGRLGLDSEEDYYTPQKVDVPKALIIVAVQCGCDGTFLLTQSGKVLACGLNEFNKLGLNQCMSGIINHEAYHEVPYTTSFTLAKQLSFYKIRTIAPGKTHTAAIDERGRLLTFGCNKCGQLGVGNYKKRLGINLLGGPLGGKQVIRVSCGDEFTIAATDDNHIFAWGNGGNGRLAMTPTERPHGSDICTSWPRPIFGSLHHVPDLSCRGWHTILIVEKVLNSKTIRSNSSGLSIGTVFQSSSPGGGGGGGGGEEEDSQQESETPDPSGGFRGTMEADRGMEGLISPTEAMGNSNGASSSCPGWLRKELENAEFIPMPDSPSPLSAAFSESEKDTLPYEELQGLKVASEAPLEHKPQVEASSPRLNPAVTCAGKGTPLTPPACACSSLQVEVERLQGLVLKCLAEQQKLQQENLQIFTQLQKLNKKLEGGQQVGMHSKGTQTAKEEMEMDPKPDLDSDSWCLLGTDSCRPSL
Particulars: at 0.1 µM.

The target of test [11] is T4, Serine/threonine-protein kinase Nek9 (Homo sapiens). Particulars: at 1 µM.
Test [12] deals with Serine/threonine-protein kinase PLK1 (Homo sapiens) (UniProt P53350). Particulars: at 0.1 µM.
The target is the same in test [13]. Particulars: at 1 µM.
The target of test [14] is T5, Dual specificity protein kinase TTK (Homo sapiens) (UniProt P33981).
T5 sequence (whole entry): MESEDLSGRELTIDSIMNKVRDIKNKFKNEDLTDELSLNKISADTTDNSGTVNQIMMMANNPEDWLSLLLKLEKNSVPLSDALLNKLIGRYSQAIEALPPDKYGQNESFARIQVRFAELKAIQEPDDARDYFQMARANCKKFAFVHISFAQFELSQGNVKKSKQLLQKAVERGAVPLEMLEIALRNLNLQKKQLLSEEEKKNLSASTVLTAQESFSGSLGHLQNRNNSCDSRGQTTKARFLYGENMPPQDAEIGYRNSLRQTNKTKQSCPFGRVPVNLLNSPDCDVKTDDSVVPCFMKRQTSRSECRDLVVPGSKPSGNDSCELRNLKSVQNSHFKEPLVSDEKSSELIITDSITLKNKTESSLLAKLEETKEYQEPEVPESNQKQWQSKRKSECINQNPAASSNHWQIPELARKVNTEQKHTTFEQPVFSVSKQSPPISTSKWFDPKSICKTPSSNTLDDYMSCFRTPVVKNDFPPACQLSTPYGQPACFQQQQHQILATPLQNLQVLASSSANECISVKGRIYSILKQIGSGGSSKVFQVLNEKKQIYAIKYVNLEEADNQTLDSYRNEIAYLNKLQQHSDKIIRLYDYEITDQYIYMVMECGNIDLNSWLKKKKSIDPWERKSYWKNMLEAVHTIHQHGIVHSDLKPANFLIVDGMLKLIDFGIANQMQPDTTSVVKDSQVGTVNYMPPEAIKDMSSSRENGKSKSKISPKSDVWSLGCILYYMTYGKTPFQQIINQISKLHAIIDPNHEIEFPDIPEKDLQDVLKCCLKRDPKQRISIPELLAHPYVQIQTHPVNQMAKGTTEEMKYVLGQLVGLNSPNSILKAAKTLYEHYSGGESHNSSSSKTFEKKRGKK
To be noted: at 0.1 µM.

The subject of test [15] is T6, Receptor-type tyrosine-protein kinase FLT3 (Homo sapiens), P36888 [D835Y].
T6 sequence (whole entry): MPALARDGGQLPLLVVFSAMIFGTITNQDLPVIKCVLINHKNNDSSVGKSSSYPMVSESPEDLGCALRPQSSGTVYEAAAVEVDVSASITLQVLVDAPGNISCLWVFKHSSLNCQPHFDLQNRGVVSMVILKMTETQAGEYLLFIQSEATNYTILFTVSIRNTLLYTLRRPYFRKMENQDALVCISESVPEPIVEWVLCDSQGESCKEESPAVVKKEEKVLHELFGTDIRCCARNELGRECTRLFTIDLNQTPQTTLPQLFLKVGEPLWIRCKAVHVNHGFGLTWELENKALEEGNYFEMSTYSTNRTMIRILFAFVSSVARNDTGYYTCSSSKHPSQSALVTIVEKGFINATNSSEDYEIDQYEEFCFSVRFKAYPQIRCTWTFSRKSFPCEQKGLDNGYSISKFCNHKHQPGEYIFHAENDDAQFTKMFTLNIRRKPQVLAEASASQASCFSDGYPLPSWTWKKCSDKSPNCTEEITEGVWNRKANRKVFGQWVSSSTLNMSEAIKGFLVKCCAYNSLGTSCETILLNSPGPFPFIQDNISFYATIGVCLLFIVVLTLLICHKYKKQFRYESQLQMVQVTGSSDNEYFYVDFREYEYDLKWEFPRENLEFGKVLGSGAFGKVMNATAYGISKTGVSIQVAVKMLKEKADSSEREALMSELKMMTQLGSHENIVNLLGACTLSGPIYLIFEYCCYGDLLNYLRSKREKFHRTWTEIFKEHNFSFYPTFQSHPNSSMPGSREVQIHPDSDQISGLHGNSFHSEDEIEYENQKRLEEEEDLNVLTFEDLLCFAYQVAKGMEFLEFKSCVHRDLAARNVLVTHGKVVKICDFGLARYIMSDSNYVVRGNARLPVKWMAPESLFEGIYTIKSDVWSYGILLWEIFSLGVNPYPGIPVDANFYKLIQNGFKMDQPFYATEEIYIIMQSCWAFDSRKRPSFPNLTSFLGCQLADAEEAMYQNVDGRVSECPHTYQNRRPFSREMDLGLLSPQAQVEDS
Particulars: at 1 µM.

The target of test [16] is Vascular endothelial growth factor receptor 3 (Homo sapiens) (UniProt P35916). Particulars: at 0.1 µM.
Test [17] shares this target. To be noted: at 1 µM.
Test [18] has as its target Macrophage colony-stimulating factor 1 receptor (Homo sapiens) (UniProt P07333). To be noted: at 0.1 µM.
Test [19] has the same target. To be noted: at 1 µM.
The target of test [20] is Tyrosine-protein kinase Fyn (Homo sapiens) (UniProt P06241). To be noted: at 0.1 µM.

The structures appear in SMILES notation.

Sequence of Vascular endothelial growth factor receptor 3 (Homo sapiens) (P35916 whole entry): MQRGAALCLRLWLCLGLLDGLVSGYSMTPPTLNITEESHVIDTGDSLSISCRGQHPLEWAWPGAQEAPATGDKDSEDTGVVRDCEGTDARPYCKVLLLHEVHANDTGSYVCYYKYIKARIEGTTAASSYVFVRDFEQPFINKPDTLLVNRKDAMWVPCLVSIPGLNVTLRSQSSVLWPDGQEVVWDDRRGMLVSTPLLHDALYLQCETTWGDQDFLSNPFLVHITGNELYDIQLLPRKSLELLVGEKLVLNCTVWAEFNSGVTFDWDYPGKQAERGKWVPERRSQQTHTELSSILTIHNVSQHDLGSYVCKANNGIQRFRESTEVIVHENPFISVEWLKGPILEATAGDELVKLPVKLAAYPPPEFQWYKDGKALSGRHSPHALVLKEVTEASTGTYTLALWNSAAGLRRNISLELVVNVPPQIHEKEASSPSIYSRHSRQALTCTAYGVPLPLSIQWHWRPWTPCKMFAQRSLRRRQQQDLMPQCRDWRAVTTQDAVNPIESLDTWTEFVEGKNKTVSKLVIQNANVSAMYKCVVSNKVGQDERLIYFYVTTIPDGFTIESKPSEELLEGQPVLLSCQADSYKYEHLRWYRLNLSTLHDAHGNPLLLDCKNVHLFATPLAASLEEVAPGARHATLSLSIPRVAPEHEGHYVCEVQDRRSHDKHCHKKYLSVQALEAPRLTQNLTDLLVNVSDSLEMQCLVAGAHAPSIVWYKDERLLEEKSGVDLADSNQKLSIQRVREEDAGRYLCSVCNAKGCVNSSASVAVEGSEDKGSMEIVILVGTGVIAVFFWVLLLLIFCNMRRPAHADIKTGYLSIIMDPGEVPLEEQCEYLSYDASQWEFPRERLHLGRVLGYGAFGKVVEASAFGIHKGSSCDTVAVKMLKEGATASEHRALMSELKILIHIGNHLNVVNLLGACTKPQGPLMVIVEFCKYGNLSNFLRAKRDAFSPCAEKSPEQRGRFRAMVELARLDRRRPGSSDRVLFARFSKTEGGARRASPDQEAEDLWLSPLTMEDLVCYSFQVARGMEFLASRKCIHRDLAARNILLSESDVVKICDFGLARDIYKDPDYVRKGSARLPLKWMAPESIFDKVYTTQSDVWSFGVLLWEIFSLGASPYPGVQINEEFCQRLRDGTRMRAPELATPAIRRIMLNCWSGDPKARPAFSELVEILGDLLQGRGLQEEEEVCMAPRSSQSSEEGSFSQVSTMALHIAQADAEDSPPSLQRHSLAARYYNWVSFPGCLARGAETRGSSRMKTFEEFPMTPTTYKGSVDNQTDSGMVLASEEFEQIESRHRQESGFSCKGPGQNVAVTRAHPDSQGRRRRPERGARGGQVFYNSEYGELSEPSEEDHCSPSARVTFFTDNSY
Sequence of Serine/threonine-protein kinase PLK1 (Homo sapiens) (P53350 whole entry): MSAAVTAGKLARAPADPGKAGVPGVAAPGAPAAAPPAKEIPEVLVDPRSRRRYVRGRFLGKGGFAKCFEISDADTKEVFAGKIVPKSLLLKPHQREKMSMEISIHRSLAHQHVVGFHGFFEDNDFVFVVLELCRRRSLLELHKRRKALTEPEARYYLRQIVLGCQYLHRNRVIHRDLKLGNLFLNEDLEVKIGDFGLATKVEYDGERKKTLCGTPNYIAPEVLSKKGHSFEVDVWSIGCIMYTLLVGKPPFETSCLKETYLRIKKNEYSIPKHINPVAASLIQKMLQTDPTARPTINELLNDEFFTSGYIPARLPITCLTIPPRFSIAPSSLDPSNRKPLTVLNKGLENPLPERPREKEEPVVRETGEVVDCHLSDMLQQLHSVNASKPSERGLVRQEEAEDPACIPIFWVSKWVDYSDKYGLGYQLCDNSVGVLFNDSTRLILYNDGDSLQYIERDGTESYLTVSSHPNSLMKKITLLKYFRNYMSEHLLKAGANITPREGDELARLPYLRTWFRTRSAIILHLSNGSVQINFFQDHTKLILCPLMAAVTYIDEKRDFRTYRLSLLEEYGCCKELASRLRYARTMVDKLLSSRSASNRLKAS
Sequence of Serine/threonine-protein kinase Nek6 (Homo sapiens) (Q9HC98 whole entry): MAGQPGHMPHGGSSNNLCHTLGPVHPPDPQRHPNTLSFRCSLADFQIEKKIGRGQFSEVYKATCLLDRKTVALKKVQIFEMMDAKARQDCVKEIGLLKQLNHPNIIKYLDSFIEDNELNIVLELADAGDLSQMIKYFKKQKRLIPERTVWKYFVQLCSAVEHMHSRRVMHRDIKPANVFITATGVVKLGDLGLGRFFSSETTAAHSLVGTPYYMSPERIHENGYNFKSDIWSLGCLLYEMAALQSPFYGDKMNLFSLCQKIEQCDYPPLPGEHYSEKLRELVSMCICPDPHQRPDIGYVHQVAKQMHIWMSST
Sequence of Macrophage colony-stimulating factor 1 receptor (Homo sapiens) (P07333 whole entry): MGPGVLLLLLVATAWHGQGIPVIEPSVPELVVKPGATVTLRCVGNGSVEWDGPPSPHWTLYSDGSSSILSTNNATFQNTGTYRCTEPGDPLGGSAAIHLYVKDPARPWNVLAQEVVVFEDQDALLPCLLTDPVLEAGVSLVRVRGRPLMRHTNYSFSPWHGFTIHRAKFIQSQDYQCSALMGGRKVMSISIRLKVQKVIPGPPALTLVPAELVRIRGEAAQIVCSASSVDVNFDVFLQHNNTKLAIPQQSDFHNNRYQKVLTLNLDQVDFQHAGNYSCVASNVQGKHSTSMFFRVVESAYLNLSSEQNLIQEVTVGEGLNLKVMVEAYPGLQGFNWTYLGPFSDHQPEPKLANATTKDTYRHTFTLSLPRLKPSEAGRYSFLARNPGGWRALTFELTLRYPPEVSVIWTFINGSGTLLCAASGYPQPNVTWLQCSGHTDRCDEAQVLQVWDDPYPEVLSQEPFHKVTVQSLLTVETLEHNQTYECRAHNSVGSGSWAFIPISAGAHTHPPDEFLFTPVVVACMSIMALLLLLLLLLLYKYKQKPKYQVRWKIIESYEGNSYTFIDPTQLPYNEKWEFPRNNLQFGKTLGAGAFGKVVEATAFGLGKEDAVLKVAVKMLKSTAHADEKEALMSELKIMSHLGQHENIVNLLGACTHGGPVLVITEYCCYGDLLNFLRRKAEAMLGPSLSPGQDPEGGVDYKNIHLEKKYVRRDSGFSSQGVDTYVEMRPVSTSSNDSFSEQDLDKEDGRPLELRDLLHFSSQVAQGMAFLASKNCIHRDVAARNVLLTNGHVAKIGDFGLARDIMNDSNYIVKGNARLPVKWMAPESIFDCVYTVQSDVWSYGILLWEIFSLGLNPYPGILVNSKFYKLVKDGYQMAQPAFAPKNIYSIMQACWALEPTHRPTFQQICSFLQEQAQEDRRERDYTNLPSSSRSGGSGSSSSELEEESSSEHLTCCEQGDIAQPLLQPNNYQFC
Sequence of Serine/threonine-protein kinase Nek7 (Homo sapiens) (Q8TDX7 whole entry, looked up): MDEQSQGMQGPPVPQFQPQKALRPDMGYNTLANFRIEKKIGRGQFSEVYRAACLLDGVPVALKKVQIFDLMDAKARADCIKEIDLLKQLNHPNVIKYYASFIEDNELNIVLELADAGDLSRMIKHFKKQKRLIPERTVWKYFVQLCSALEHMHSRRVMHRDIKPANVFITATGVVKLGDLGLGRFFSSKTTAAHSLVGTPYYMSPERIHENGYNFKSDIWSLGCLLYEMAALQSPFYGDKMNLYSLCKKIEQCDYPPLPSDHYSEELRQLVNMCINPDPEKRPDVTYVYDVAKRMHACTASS
Sequence of Tyrosine-protein kinase Fyn (Homo sapiens) (P06241 2-537 limits assumed): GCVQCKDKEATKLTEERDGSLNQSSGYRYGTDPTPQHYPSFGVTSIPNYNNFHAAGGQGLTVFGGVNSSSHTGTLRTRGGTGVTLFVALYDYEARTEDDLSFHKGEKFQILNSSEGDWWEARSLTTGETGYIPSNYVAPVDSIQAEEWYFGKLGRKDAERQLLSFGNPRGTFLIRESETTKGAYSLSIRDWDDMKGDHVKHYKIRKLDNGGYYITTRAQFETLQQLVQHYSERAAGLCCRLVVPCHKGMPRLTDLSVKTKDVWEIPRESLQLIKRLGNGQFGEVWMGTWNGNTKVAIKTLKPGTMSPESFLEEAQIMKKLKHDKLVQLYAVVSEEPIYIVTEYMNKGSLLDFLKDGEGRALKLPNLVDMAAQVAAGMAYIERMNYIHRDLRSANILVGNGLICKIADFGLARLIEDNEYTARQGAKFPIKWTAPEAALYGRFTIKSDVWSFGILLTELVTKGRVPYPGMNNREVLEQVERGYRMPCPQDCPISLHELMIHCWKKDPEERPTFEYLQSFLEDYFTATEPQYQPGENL

One may read the inhibition as the relative decrease from the control value, in per cent. Consider `[O-][S+]1CCN(Cc2ccc(-c3ccc4ncnc(Nc5ccc(OCc6ccccc6)c(Cl)c5)c4c3)o2)CC1`, for which the inhibition came out at 1.71% in [1]; 0.94% in test [2]; 0.52% in test [3]; 3.08% in [4]; 0.41% in test [5]; 3.35% in test [6]. Besides, the inhibition in test [7] is 1.93%; in [8], 1.32%; in test [9], 5.75%; in test [10], 0.79%; in [11] it was 3.24%; in [12], 3.9%. In addition, the inhibition is 2.79% in test [13]; 8.87% in test [14]; -1.91% in test [15]; 7.2% in test [16]; 11.7% in [17]; -0.34% in [18]. The inhibition was 0.13% in [19] and 2.58% in test [20].

On to `CN1CCN(C(=O)c2ccc(NC(=O)Nc3ccc(N(C)c4ccnc(Nc5ccc(CS(C)(=O)=O)cc5)n4)cc3)cc2)CC1`, for which the inhibition in test [1] came to 14.2%; in [2], 5.21%; in [3], 29.1%; in [4], 2.78%; in test [5], 3.14%; in test [6], 1.8%. In addition, the inhibition in test [7] was -1.02%; in test [8], 2.05%; in test [9] it was 5.08%; in test [10] it was 6.54%; in test [11], 30.1%; in [12], 2.98%. The inhibition was found to be 3.2% in [13]; 2.87% in test [14]; 25.1% in test [15]; 8.95% in test [16]; 37.5% in test [17]; 87.7% in test [18]. Also, the inhibition in test [19] came out at 81.2%; in [20], 0.29%.

The values are drawn from ChEMBL document CHEMBL1961873, “Compounds: GSK PKIS; Assays: Nanosyn kinase panel” (2012).
